Drawing on PubChem BioAssay (NCATS), this text covers parasite growth, % of DMSO control for 13 compounds.

SMILES strings stand for the structures.

A short description of this test: qHTS profiling of the MIPE4 collection as inhibitors of Plasmodium falciparum (3D7) proliferation (AID 743344).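 Also: scaled between DMSO vehicle wells and 0.29 µM artemisinin as full inhibition.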 As to conditions: P. falciparum 3D7 in erythrocytes, SYBR Green DNA fluorescence, 72 h; at 28.5 µM unless noted. The gist of the method:
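Erythrocytes infected with P. falciparum (0.3% parasitemia, 2.5% hematocrit) incubated with compounds 72 h at 37 C, 5% CO2. Lysis with saponin/Triton buffer containing SYBR Green I, overnight at room temperature in the dark; DNA fluorescence (485/535 nm) normalised to 0.29 uM artemisinin and DMSO.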
Turning to `N#CNC(=NCCCCCCOc1ccc(Cl)cc1)Nc1ccncc1`, the parasite growth, % of DMSO control came to 12.1%.
For the compound `NC[C@H]1O[C@H](O[C@H]2[C@@H](O)[C@@H](O[C@H]3O[C@H](CO)[C@@H](O)[C@H](N)[C@@H]3O)[C@H](N)C[C@@H]2N)[C@H](N)C[C@H]1O`, the parasite growth, % of DMSO control was 97.7%.
Next, `CC(C)(C)[N+]([O-])=Cc1ccc(S(=O)(=O)O)cc1S(=O)(=O)O`: 102%.
Then `Cc1ccc(O)c(C(CCN(C(C)C)C(C)C)c2ccccc2)c1` (stereo not drawn), with 11.8%; and `NC(=O)c1ncn([C@@H]2O[C@H](CO)[C@@H](O)[C@@H]2O)c1O`, with 109%; and `CCCNS(=O)(=O)Nc1ncnc(OCCOc2ncc(Br)cn2)c1-c1ccc(Br)cc1`, with 102%.
In the case of `COC(=O)[C@@H]1CC2=CC(=O)CC[C@]2(C)[C@@]23O[C@@H]2C[C@@]2(C)[C@H](CC[C@@]24CCC(=O)O4)[C@@H]13`, the parasite growth, % of DMSO control is 74.7%.
Take `CCc1cnn2c(NCc3ccc[n+]([O-])c3)cc(N3CCCC[C@@H]3CCO)nc12`: the parasite growth, % of DMSO control stood at 14.9%.
As for `COc1cc(C)c(C=CC(C)=CC=CC(C)=CC(=O)O)c(C)c1C`, the parasite growth, % of DMSO control was 85.8%.
The compound `C[C@H](NC(=O)Cc1cc(F)cc(F)c1)C(=O)N[C@H](C(=O)OC(C)(C)C)c1ccccc1` gave a parasite growth, % of DMSO control of 74.2%.
Take `O=C(C=CC=Cc1ccc2c(c1)OCO2)N1CCCCC1`: the parasite growth, % of DMSO control came out at 87.5%.
Next, `C[C@H]1O[C@H](O[C@H]2[C@H](O)[C@@H](O)[C@@H](O[C@H]3[C@H](O)[C@@H](O)C(O)O[C@H]3CO)O[C@H]2CO)[C@H](O)[C@@H](O)[C@H]1N[C@H]1C=C(CO)[C@@H](O)[C@H](O)[C@@H]1O` (stereo partly drawn): 92.3%.
Take `C[C@]12C=CC(=O)N[C@@H]1CC[C@H]1[C@H]3CC[C@@H](C(=O)Nc4cc(C(F)(F)F)ccc4C(F)(F)F)[C@@]3(C)CC[C@@H]12`: the parasite growth, % of DMSO control came to 9.6%.
